Inconclusive results are not listed. Activity calls are given as the source filed them. Rule for the calls: active = hit-call score of the fitted dose curve at least 0.9, where 1 is the maximum; inconclusive = response in the unintended direction; inactive = score below 0.9.

The assay can be described thus: ATG_Hpa5_TRANS: Attagene TRANS-FACTORIAL HepG2 Assay for human GAL4-Hpa5 Hepatocyte Transcription Factor Basal Promoter (AID 2282975).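 Note: hits are increases in reporter mRNA over DMSO baseline.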 As to conditions: HepG2 Attagene GAL4-Hpa5 transcription reporter. As to the method: ATG_TRANS is a cell-based, multiplexed-readout assay that uses HepG2, a human liver cell line, with measurements taken at 24 hours after chemical dosing in a 24-well plate.ATG_Hpa5_TRANS is one of 30 assay component(s) measured or calculated from the ATG_TRANS assay. It is designed to make measurements of mRNA induction, a form of inducible reporter, as detected with fluorescence intensity signals by Reverse transcription polymerase chain reaction (RT-PCR) and Capillary electrophoresis technology.Data from the assay component ATG_Hpa5_TRANS was analyzed into 1 assay endpoint. This assay endpoint, ATG_Hpa5_TRANS, was analyzed in the positive analysis fitting direction relative to DMSO as the negative control and baseline of activity. Using a type of inducible reporter, measures of mRNA for gain-of-signal activity can be used to understand the background control at the transcription factor-level as they relate to the gene . Furthermore, this assay endpoint can be referred to as a secondary readout, because this assay has produced multiple assay endpoints where this one serves a background control function. To generalize the intended target to other relatable targets, this assay endpoint is annotated to the background measurement intended target family, where the subfamily is internal marker.
Human liver HepG2 cells are transiently transfected with multiple reporter transcription units (MRTUs) in 6-well plates using FuGene 6 reagent (Roche; 3 ml FuGene/1 mg DNA). The MRTU constructs are regulated by a cis-regulating element (promoter). […] A major difference between the CIS and TRANS system is that in CIS activities of endogenous TFs are measured, whereas the TRANS assay evaluates changes in activities of exogenous, chimeric NR-Gal4 proteins. […] At the end of 24 hour incubation, total RNA was isolated using TriZol reagent (Invitrogen). The isolated RNA is then reverse-transcribed using oligo(dT) primer and Mo-MLV reverse transcriptase (Invitrogen) with DNAse I (Ambion) treatment for 30 min. The one-tenth of the produced cDNA was amplified by PCR using Taq DNA polymerase (Invitrogen) and two reporter sequence-specific primers. The PCR products were fluorescently labeled by primer extension with 6-arboxyfluorescein (6-FAM) 5'-labeled reporter sequence-specific primer (2 min at 95 C, 20 s at 68 C and 10 min at 72 C) and these products were digested with 5U of HpaI (New England Biolabs) for 2h at 37 C. The fragments were purified using Qiaquick PCR columns (Qiagen), analyzed on an ABI 3130xL genetic analyzer (Applied Biosystems) with peak positions identified by using a set of X-rhodamine (ROX)-labeled MapMarker1000 molecular weight standards (BioVentures). The raw capillary electrophoresis data was processed using Attagraph software (Attagene).
On to `S=C(S)NCCNC(=S)S.[Mn+2].[S-]C([S-])=NCCN=C([S-])[S-].[Zn+2]`, for which the molecule was called inactive.

As to `c1ccc(Nc2ccccc2)cc1`, the result was inactive. Next, `CCNc1nc(N)nc(Cl)n1`: “inactive”; `CN(C)C(=O)Nc1ccc(Cl)c(Cl)c1`: “inactive”. With `COC(=O)CSc1cc(N=c2sc(=O)n3n2CCCC3)c(F)cc1Cl` the entry was “inactive”; with `N#CSCSc1nc2ccccc2s1`, “inactive”. With `COC(=O)c1cccc(C)c1S(=O)(=O)NC(=O)Nc1nc(OCC(F)(F)F)nc(N(C)C)n1` the entry was “inactive”; with `CCSC(=O)N(CC(C)C)CC(C)C`, “inactive”.

For the molecule `Oc1ccc(C(c2ccc(O)cc2)C(Cl)(Cl)Cl)cc1`, the molecule was classed as inactive. In the case of `CCCOC(=O)c1ccc(C(=O)OCCC)nc1`, the molecule was called inactive. Regarding `CCN(Cc1c(F)cccc1Cl)c1c([N+](=O)[O-])cc(C(F)(F)F)cc1[N+](=O)[O-]`, the molecule was called inactive. With `CCCCOCCOCCOCc1cc2c(cc1CCC)OCO2` the entry was “inactive”. For `CCCCC(CC)COC(=O)c1ccccc1C(=O)O` (stereo not drawn), the molecule was classed as inactive. With `COCCO` the entry was “inactive”; with `S=C([S-])NCCNC(=S)[S-].[Mn+2]`, “inactive”. For `CCCN(CCC)C(=O)SCC`, the result was inactive. With `CCOC(=O)C(C)Oc1ccc(Oc2nc3ccc(Cl)cc3o2)cc1` (stereo not drawn) the entry was “inactive”; with `OB(O)O`, “inactive”; with `CCCN(CCC)c1c([N+](=O)[O-])cc(C(F)(F)F)c(N)c1[N+](=O)[O-]`, “inactive”. With `COC(=O)c1ccc(I)cc1S(=O)(=O)NC(=O)Nc1nc(C)nc(OC)n1` the entry was “inactive”; with `CCCCCOC(=O)COc1cc(N2C(=O)C3=C(CCCC3)C2=O)c(F)cc1Cl`, “inactive”; with `CCCCOC(=O)[C@@H](C)Oc1ccc(Oc2ccc(C(F)(F)F)cn2)cc1`, “inactive”. Take `COC(=O)c1c(Cl)nn(C)c1S(=O)(=O)NC(=O)Nc1nc(OC)cc(OC)n1`: the result was inactive. With `CCN(CC)C(=O)c1cccc(C)c1` the entry was “inactive”; with `CCOC(=O)[C@H](C)Oc1ccc(Oc2nc3ccc(Cl)cc3o2)cc1`, “inactive”.

In the case of `CCOC(=O)COc1cc(-n2ncc(C(F)(F)F)c(C)c2=O)c(F)cc1Cl`, the call was inactive. Regarding `CCOC(=O)NCCOc1ccc(Oc2ccccc2)cc1`, the outcome was inactive.

Consider `CCCCOC(=O)C(C)Oc1ccc(Oc2ccc(C(F)(F)F)cn2)cc1` (stereo not drawn), for which the outcome was inactive.

The values above are taken from PubChem BioAssay (EPA / NIEHS).
